Reference: the supplement of paper PMC10338343
± gives the standard deviation.

Columns and labels:
[1] = test system: MILI (PIWIL2) piRISC loaded with L1MC piRNA (26 nt); assay: pre-steady-state target cleavage rate (min^-1); guide: L1MC piRNA 5'p-UAACUAAAUACUAUGCAAGCUGUAGG; higher = faster piRNA-guided slicing of the target;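 also: 1 nM active piRISC with 0.1 nM target library at 33 °C single turnover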
Method in brief: (§1)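 In HEPES–potassium acetate buffer at 33 °C, […] transcribed, DNA-blocked target RNA library was mixed with 1 nM active affinity-purified piRISC carrying one synthetic guide, with or without 500 nM GTSF1 partner protein, for 0–8 or 0–960 min. Uncleaved targets were sequenced and normalised to depth and to weakly complementary targets; three trials were pooled and k3 was capped at 0.0001 min^-1. The pre-steady-state cleavage rate followed from a burst-and-steady-state fit.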

[2] = test system: EfPiwi piRISC loaded with L1MC piRNA (26 nt); assay: pre-steady-state target cleavage rate (min^-1); auxiliary factor: 500 nM Ephydatia muelleri Gtsf1; guide: L1MC piRNA 5'p-UAACUAAAUACUAUGCAAGCUGUAGG; MIWI and MILI are mouse PIWI proteins and EfPiwi is from a freshwater sponge; tags in brackets are library labels; higher = faster piRNA-guided slicing of the target
Method in brief: as §1

[3] = auxiliary factor: 500 nM mouse GTSF1
[4] = auxiliary factor: none (no GTSF1)

Sequence | pre-steady-state target cleavage rate [1, 3] | pre-steady-state target cleavage rate [1, 4] | pre-steady-state target cleavage rate [2]
UCCUGCAACAGCUUGCAUAGUAUAUAGUUA | 0.36 ± 0.038 | 0.00582 ± 0.0026 | 0.00844 ± 0.0024
UCCUGGAUGUCGUUGCAUAGUACUUAGUUA | 0.0399 ± 0.011 | 0.00463 ± 0.0029 | 0.00365 ± 0.0035
UCCUGCUACUGGUUGCAUAGUAUUUAGUUA | 0.251 ± 0.018 | 0.0113 ± 0.0029 | 0.0113 ± 0.0035
UCCUGGAUGUCUUUGCAUAGUAUUUAGUUA | 0.119 ± 0.015 | 0.0125 ± 0.0027 | 0.00871 ± 0.0039
UCCUGCUACAGCUAGCAUAGUUUUUAGUUA | 0.0836 ± 0.014 | 0.00345 ± 0.0024 | 0.00472 ± 0.0016
UCCUGGAUGUGCUUGCAUGGUAUUUAGUUA | 0.086 ± 0.014 | 0.0124 ± 0.0032 | 0.0043 ± 0.0042
UCCUGGAUCAGCUUGCUUACUAUUUAGUUA | 0.0672 ± 0.0086 | 0.00436 ± 0.0022 | 0.0032 ± 0.0024
UCCUCCUACAGCGUGCAUAGUAUUUAGUUA | 0.309 ± 0.021 | 0.00999 ± 0.003 | 0.1 ± 0.026
UCCUGGAACAGCUUGCAUAGUAUCUAGUUA | 0.213 ± 0.03 | 0.00512 ± 0.0024 | 0.0068 ± 0.0027
UCCUGCUAGAGCUUGGAUAGUAUUUAGUUA | 0.178 ± 0.014 | 0.0074 ± 0.0021 | 0.00499 ± 0.0016
UCCUGGAUGUCCCUUGCAUAGUAUUUAGUUA | 0.116 ± 0.021 | 0.00815 ± 0.0024 | 0.00608 ± 0.0026
UCCUCCUUCAGGUUGCAUAGUAUUUAGUUA | 0.239 ± 0.013 | 0.0102 ± 0.002 | 0.0528 ± 0.012
UCCUGCUUCAGCUUGCAUAGUAAUUAGUUA | 0.253 ± 0.022 | 0.00622 ± 0.0021 | 0.00863 ± 0.003
UCCUGGAUGUCGGUGCAUAGUAUUUAGUUA | 0.0897 ± 0.011 | 0.00862 ± 0.0023 | 0.00511 ± 0.0033
UCCUGGAUGUCCUUGCAUACUAUUUAGUUA | 0.0324 ± 0.01 | 0.00339 ± 0.0025 | 0.00333 ± 0.0024
UCCUGCAACAGCUUGCAUUGUAUUUAGUUA | 0.262 ± 0.018 | 0.0076 ± 0.0027 | 0.0331 ± 0.0081
UCCUGGAUGUCGUAUGCAUAGUAUUUAGUUA | 0.0833 ± 0.012 | 0.00487 ± 0.0028 | 0.00476 ± 0.0027
UCCUGCUACAGCUUGCAUAGUAUUUCAGUUA | 0.335 ± 0.075 | 0.00409 ± 0.0028 | 0.00522 ± 0.0019
UCCUGGAUCAGCUUGCAUAGUAAUUAGUUA | 0.233 ± 0.013 | 0.0101 ± 0.0024 | 0.0264 ± 0.0082
UCCUGGAUGUGCUUCGCAUAGUAUUUAGUUA | 0.155 ± 0.023 | 0.00505 ± 0.0021 | 0.0132 ± 0.0048
UCCUGGUAGACCUUGCAUAGUAUUUAGUUA | 0.221 ± 0.022 | 0.00488 ± 0.0036 | 0.0182 ± 0.0065
UCCUGGAUCAGCUAUGCAUAGUAUUUAGUUA | 0.281 ± 0.019 | 0.0057 ± 0.0026 | 0.106 ± 0.02
UCCUGCAAGAGCUUGCAUAGUAUUUAGUUA | 0.292 ± 0.025 | 0.00624 ± 0.0028 | 0.0267 ± 0.0065

Sequence | pre-steady-state target cleavage rate [1, 3] | pre-steady-state target cleavage rate [1, 4] | pre-steady-state target cleavage rate [2]
UCCUGGAACAGCUUGCAUAGUAUCUUAGUUA | 0.267 ± 0.022 | 0.00791 ± 0.0019 | 0.0187 ± 0.0064
UCCUGGAUGUCCUUGCAUAGUCUUUAGUUA | 0.0269 ± 0.0075 | 0.00468 ± 0.0022 | 0.00326 ± 0.0014
UCCUGGAACAGCUUGCAUAGUAUUAAGUUA | 0.212 ± 0.024 | 0.00457 ± 0.0019 | 0.00549 ± 0.0022
UCCUGGAUGAGCUUGCAUAGUAUUGAGUUA | 0.164 ± 0.036 | 0.00369 ± 0.0027 | 0.00461 ± 0.0019
UCCUGGAUGUGCUUGCAUAGUAUUUAGUUA [g2:g20:cont:t1A] | 0.142 ± 0.013 | 0.00984 ± 0.0023 | 0.015 ± 0.0046
UCCUGGAAGAGCUUGCAAAGUAUUUAGUUA | 0.075 ± 0.012 | 0.00782 ± 0.0029 | 0.018 ± 0.005
UCCUGGAUGUCCUUGCAUAGUAUUUAGUAA | 0.117 ± 0.019 | 0.00376 ± 0.0019 | 0.00321 ± 0.0025
UCCUGGAUCAGCUCGCAUAGUAUUUAGUUA | 0.284 ± 0.019 | 0.00608 ± 0.0029 | 0.0549 ± 0.013
UCCUCCUACAGCUUGCAUAGUAUCUUAGUUA | 0.285 ± 0.022 | 0.00811 ± 0.0026 | 0.0254 ± 0.011
UCCUGCAACAGCAUGCAUAGUAUUUAGUUA | 0.329 ± 0.023 | 0.00926 ± 0.0035 | 0.0232 ± 0.0055
UCCUGCUUCUGCUUGCAUAGUAUUUAGUUA | 0.199 ± 0.016 | 0.00864 ± 0.0018 | 0.0112 ± 0.0038
UCCUGGUACAGCUUGCAUUGUAUUUAGUUA | 0.171 ± 0.017 | 0.0101 ± 0.0041 | 0.00513 ± 0.002
UCCUGGAUCUGCUUGCAUAGUUUUUAGUUA | 0.0213 ± 0.0057 | 0.00511 ± 0.002 | 0.00787 ± 0.0041
UCCUCCUACAGGUUGCUUAGUAUUUAGUUA | 0.237 ± 0.011 | 0.00975 ± 0.0027 | 0.0231 ± 0.0065
UCCUGGAACAGCAUGCAAAGUAUUUAGUUA | 0.129 ± 0.014 | 0.00836 ± 0.0026 | 0.0163 ± 0.0061
UCCUGGUACAGCUUGCAAAGUAUUUAGUUA | 0.11 ± 0.013 | 0.00987 ± 0.0024 | 0.0101 ± 0.0035
UCCUGGAUGUCCUUCGCAUAGUAUUUAGUUA | 0.0676 ± 0.015 | 0.00538 ± 0.0022 | 0.01 ± 0.0052
UCCUGCUAGAGCUUGCAUAGUAAUUAGUUA | 0.19 ± 0.02 | 0.00448 ± 0.0023 | 0.00471 ± 0.0019
UCCUGGAUCAGCUUGCAUAGUAUUUACAAA | 0.105 ± 0.021 | 0.00255 ± 0.0024 | 0.00404 ± 0.002
UCCUGGAUCAGCUUGCAAAGUAUUAAGUUA | 0.119 ± 0.011 | 0.00698 ± 0.0025 | 0.00373 ± 0.0026
UCCUGCUACAGGCUUGCAUAGUAUUUAGUUA | 0.241 ± 0.014 | 0.0112 ± 0.0031 | 0.00977 ± 0.0027
UCCUCCUACAGGUUGCAUACUAUUUAGUUA | 0.0492 ± 0.009 | 0.00246 ± 0.0023 | 0.00612 ± 0.0018
UCCUGGAUGUACUUGCAUAGUAUUUAGUUA | 0.0966 ± 0.016 | 0.0107 ± 0.0025 | 0.00383 ± 0.0029
